Assays:
Settings in all cases: Compound Concentration (nM):1000
ACVR2B = test system: ACVR2B
ACVRL1 = test system: ACVRL1
ADCK3 = test system: T1, ADCK3
T1 construct: gene CABC1

ADCK4 = test system: ADCK4
AKT1 = test system: AKT1
AKT2 = test system: AKT2
AKT3 = test system: AKT3
ALK(C1156Y) = test system: ALK(C1156Y)
ALK(L1196M) = test system: ALK(L1196M)
ALK = test system: ALK
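Further: KINOMEscan scanMAX binding as percent activity remaining versus control; lower means stronger binding.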

COc1ccc2c(-c3ccnc(Nc4cccc(OC(F)(F)F)c4)n3)cnn2n1 [GW810372X]
Percent Control (ACVR2B): 100%
Percent Control (ACVRL1): 100%
Percent Control (ADCK3): 100%
Percent Control (ADCK4): 100%
Percent Control (AKT1): 100%
Percent Control (AKT2): 100%
Percent Control (AKT3): 100%
Percent Control (ALK(C1156Y)): 86%
Percent Control (ALK(L1196M)): 87%
Percent Control (ALK): 88%

COc1ccc(COc2ccc(Cc3cnc(N)nc3N)cc2OC)cc1 [GW632580X]
Percent Control (ACVR2B): 100%
Percent Control (ACVRL1): 100%
Percent Control (ADCK3): 92%
Percent Control (ADCK4): 100%
Percent Control (AKT1): 75%
Percent Control (AKT2): 100%
Percent Control (AKT3): 100%
Percent Control (ALK(C1156Y)): 94%
Percent Control (ALK(L1196M)): 87%
Percent Control (ALK): 98%

O=C(Nc1n[nH]c2nc(-c3ccc(O)cc3)c(Br)cc12)C1CC1 [SB-725317]
Percent Control (ACVR2B): 79%
Percent Control (ACVRL1): 65%
Percent Control (ADCK3): 100%
Percent Control (ADCK4): 100%
Percent Control (AKT1): 100%
Percent Control (AKT2): 100%
Percent Control (AKT3): 85%
Percent Control (ALK(C1156Y)): 54%
Percent Control (ALK(L1196M)): 87%
Percent Control (ALK): 75%

C/C(Nc1ccc(S(N)(=O)=O)cc1)=C1/C(=O)Nc2ccccc21 [GW335962X]
Percent Control (ACVR2B): 100%
Percent Control (ACVRL1): 78%
Percent Control (ADCK3): 100%
Percent Control (ADCK4): 100%
Percent Control (AKT1): 81%
Percent Control (AKT2): 94%
Percent Control (AKT3): 88%
Percent Control (ALK(C1156Y)): 54%
Percent Control (ALK(L1196M)): 60%
Percent Control (ALK): 54%

CC1=C(C(=O)Nc2ccc3[nH]ncc3c2)C(c2ccc3ccccc3c2)CC(=O)N1 (centres unmarked) [GSK270822A]
Percent Control (ACVR2B): 86%
Percent Control (ACVRL1): 100%
Percent Control (ADCK3): 100%
Percent Control (ADCK4): 100%
Percent Control (AKT1): 17%
Percent Control (AKT2): 100%
Percent Control (AKT3): 100%
Percent Control (ALK(C1156Y)): 72%
Percent Control (ALK(L1196M)): 77%
Percent Control (ALK): 68%

COc1ccc2[nH]c3c4[nH]c5ccc(OC)cc5c4c4c(c3c2c1)C(=O)NC4=O [GW296115X]
Percent Control (ACVR2B): 44%
Percent Control (ACVRL1): 100%
Percent Control (ADCK3): 100%
Percent Control (ADCK4): 75%
Percent Control (AKT1): 72%
Percent Control (AKT2): 84%
Percent Control (AKT3): 98%
Percent Control (ALK(C1156Y)): 25%
Percent Control (ALK(L1196M)): 70%
Percent Control (ALK): 55%

CCn1c(-c2nonc2N)nc2c(C#CC(C)(C)O)nc(OCCNC)cc21.Cl [GSK949675]
Percent Control (ACVR2B): 99%
Percent Control (ACVRL1): 100%
Percent Control (ADCK3): 100%
Percent Control (ADCK4): 100%
Percent Control (AKT1): 3.7%
Percent Control (AKT2): 3.1%
Percent Control (AKT3): 0.2%
Percent Control (ALK(C1156Y)): 95%
Percent Control (ALK(L1196M)): 100%
Percent Control (ALK): 85%

COc1cc(N2CCN(C(C)C)CC2)ccc1Nc1nc(Nc2ccc(F)cc2C(=O)NC[C@@H](O)CO)c2cc[nH]c2n1 [GSK1392956A]
Percent Control (ACVR2B): 100%
Percent Control (ACVRL1): 86%
Percent Control (ADCK3): 94%
Percent Control (ADCK4): 100%
Percent Control (AKT1): 83%
Percent Control (AKT2): 100%
Percent Control (AKT3): 100%
Percent Control (ALK(C1156Y)): 0.1%
Percent Control (ALK(L1196M)): 1.1%
Percent Control (ALK): 0.2%

CCS(=O)(=O)c1ccc(OC)c(Nc2ncc(-c3cccc(OC)c3)o2)c1 [GW580509X]
Percent Control (ACVR2B): 100%
Percent Control (ACVRL1): 50%
Percent Control (ADCK3): 100%
Percent Control (ADCK4): 100%
Percent Control (AKT1): 100%
Percent Control (AKT2): 100%
Percent Control (AKT3): 100%
Percent Control (ALK(C1156Y)): 87%
Percent Control (ALK(L1196M)): 100%
Percent Control (ALK): 100%

CCS(=O)(=O)c1ccc(OC)c(Nc2ncc(-c3cccc(F)c3)o2)c1 [GW621970X]
Percent Control (ACVR2B): 100%
Percent Control (ACVRL1): 49%
Percent Control (ADCK3): 100%
Percent Control (ADCK4): 100%
Percent Control (AKT1): 100%
Percent Control (AKT2): 100%
Percent Control (AKT3): 100%
Percent Control (ALK(C1156Y)): 88%
Percent Control (ALK(L1196M)): 97%
Percent Control (ALK): 73%

COc1cc(C)c(N(C)C(=O)CN(C)C)cc1Nc1nc(Nc2cccc(F)c2C(N)=O)c2cc[nH]c2n1 [GSK2219385]
Percent Control (ACVR2B): 100%
Percent Control (ACVRL1): 100%
Percent Control (ADCK3): 80%
Percent Control (ADCK4): 100%
Percent Control (AKT1): 98%
Percent Control (AKT2): 85%
Percent Control (AKT3): 100%
Percent Control (ALK(C1156Y)): 4.5%
Percent Control (ALK(L1196M)): 13%
Percent Control (ALK): 1.7%

CN1CCN(C(=O)c2ccc(NC(=O)Nc3ccc(N(C)c4ccnc(Nc5ccc(CS(C)(=O)=O)cc5)n4)cc3)cc2)CC1.Cl [GW830263A]
Percent Control (ACVR2B): 94%
Percent Control (ACVRL1): 79%
Percent Control (ADCK3): 100%
Percent Control (ADCK4): 47%
Percent Control (AKT1): 100%
Percent Control (AKT2): 100%
Percent Control (AKT3): 100%
Percent Control (ALK(C1156Y)): 64%
Percent Control (ALK(L1196M)): 83%
Percent Control (ALK): 76%

Cl.O=C(O[C@H]1CN[C@H](C#Cc2cc3ncnc(Nc4ccc5c(cnn5Cc5ccccc5)c4)c3s2)C1)N1CCOCC1 [GSK200398A]
Percent Control (ACVR2B): 100%
Percent Control (ACVRL1): 82%
Percent Control (ADCK3): 100%
Percent Control (ADCK4): 100%
Percent Control (AKT1): 92%
Percent Control (AKT2): 100%
Percent Control (AKT3): 100%
Percent Control (ALK(C1156Y)): 94%
Percent Control (ALK(L1196M)): 88%
Percent Control (ALK): 100%

COc1cc(/C=N/Nc2ncnc3[nH]ncc23)ccc1O [GW578748X]
Percent Control (ACVR2B): 40%
Percent Control (ACVRL1): 67%
Percent Control (ADCK3): 100%
Percent Control (ADCK4): 100%
Percent Control (AKT1): 100%
Percent Control (AKT2): 100%
Percent Control (AKT3): 100%
Percent Control (ALK(C1156Y)): 82%
Percent Control (ALK(L1196M)): 75%
Percent Control (ALK): 98%

Cl.O=C(Nc1ccc(Oc2ccc3[nH]c(NC(=O)c4ccco4)nc3c2)cc1)Nc1cc(C(F)(F)F)ccc1F [GW683134A]
Percent Control (ACVR2B): 100%
Percent Control (ACVRL1): 76%
Percent Control (ADCK3): 100%
Percent Control (ADCK4): 100%
Percent Control (AKT1): 100%
Percent Control (AKT2): 100%
Percent Control (AKT3): 100%
Percent Control (ALK(C1156Y)): 92%
Percent Control (ALK(L1196M)): 92%
Percent Control (ALK): 88%

NS(=O)(=O)c1ccc(N/N=C2\C(=O)Nc3ccc(-c4cnco4)cc32)cc1 [GW276655]
Percent Control (ACVR2B): 100%
Percent Control (ACVRL1): 100%
Percent Control (ADCK3): 100%
Percent Control (ADCK4): 100%
Percent Control (AKT1): 84%
Percent Control (AKT2): 65%
Percent Control (AKT3): 100%
Percent Control (ALK(C1156Y)): 97%
Percent Control (ALK(L1196M)): 100%
Percent Control (ALK): 83%

NS(=O)(=O)c1ccc(Nc2ncc(-c3ccccc3)o2)cc1 [GW572399X]
Percent Control (ACVR2B): 100%
Percent Control (ACVRL1): 100%
Percent Control (ADCK3): 100%
Percent Control (ADCK4): 100%
Percent Control (AKT1): 100%
Percent Control (AKT2): 100%
Percent Control (AKT3): 100%
Percent Control (ALK(C1156Y)): 96%
Percent Control (ALK(L1196M)): 96%
Percent Control (ALK): 87%

CN(C)CCNC(=O)Nc1ccc(N(C)c2ccnc(Nc3ccc(CS(C)(=O)=O)cc3)n2)cc1.Cl [GW830900A]
Percent Control (ACVR2B): 88%
Percent Control (ACVRL1): 100%
Percent Control (ADCK3): 100%
Percent Control (ADCK4): 79%
Percent Control (AKT1): 100%
Percent Control (AKT2): 100%
Percent Control (AKT3): 100%
Percent Control (ALK(C1156Y)): 70%
Percent Control (ALK(L1196M)): 85%
Percent Control (ALK): 71%

COc1cccc(-c2c[nH]c3c(N/N=C/c4ccncc4)ncnc23)c1 [GW814408X]
Percent Control (ACVR2B): 71%
Percent Control (ACVRL1): 59%
Percent Control (ADCK3): 100%
Percent Control (ADCK4): 36%
Percent Control (AKT1): 100%
Percent Control (AKT2): 100%
Percent Control (AKT3): 100%
Percent Control (ALK(C1156Y)): 97%
Percent Control (ALK(L1196M)): 99%
Percent Control (ALK): 100%

Cl.O=C(Nc1ccc(Oc2ccc3[nH]c(NC(=O)c4ccccc4)nc3c2)cc1)Nc1cc(C(F)(F)F)ccc1F [GW709042A]
Percent Control (ACVR2B): 100%
Percent Control (ACVRL1): 100%
Percent Control (ADCK3): 100%
Percent Control (ADCK4): 100%
Percent Control (AKT1): 90%
Percent Control (AKT2): 100%
Percent Control (AKT3): 100%
Percent Control (ALK(C1156Y)): 84%
Percent Control (ALK(L1196M)): 92%
Percent Control (ALK): 73%
